The sample as a whole holds a higher share of hits than the screen did.
Pf Dd2 inh: inhibitors of Plasmodium falciparum Dd2 growth; P. falciparum Dd2 growth, SYBR Green, 72 h; Potency, µM (top dose mostly 28.9 µM), actives largely listed as inhibitors; actives 4.3% (n = 120,000); active = well fitted inhibition curve with a large enough effect; note: nearly all actives have a fitted effect of over 65% in size
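Readout: SYBR Green fluorescence, 485 nm excitation, 535 nm emission, after ~16 h lysis at 37C. Before that, Dd2-infected red cells (2.5% hematocrit) grew 72 h with compound, 29 uM top final concentration.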
Each line names hits and unclear results; the compound was inactive in the other large screens.

Cn1cnc(S(=O)(=O)N2CCC(c3noc(-c4ccncc4)n3)C2)c1 (centres undefined)	none
O=C(CCc1ccnc(N2CCOCC2)c1)N1CCCN(c2ncccn2)CC1	none
CC(C)CNC(=O)N1CC[C@H]2C(=O)NCCCCCCN(Cc3ccncc3)[C@@H]2C1	none
Cc1ccccc1NC(=O)Nc1ccc2nc(N3CCN(C)CC3)cc(C)c2c1	Pf Dd2 inh 2µM
CCO[C@H]1CN(Cc2cnc(-c3ccccc3C)s2)C[C@@H]1O	none
Cc1cc(Cl)ccc1-c1cccc(CN)c1	Pf Dd2 inh 14µM
O=C(Nc1cccc(C(F)(F)F)c1)N[C@H]1[C@H](O)[C@@H](N2CCOCC2)[C@@H]2OC[C@H]1O2	none
CCOC(=O)c1cnc2c(ccc3ccccc32)c1Nc1ccc(OCC)cc1	none
CC(C)(C)CC(=O)Nc1nc2c(s1)C[C@@H]1[C@](C)(CO)[C@H](O)CC[C@@]1(C)[C@@H]2CC(=O)NCc1ccco1	none
O=C(c1cncnc1)N1C[C@@H](COCC2CC2)[C@H](c2ccncc2)C1	none
O=C(Nc1ccc2c(N3CCCC3)ncnc2c1)c1cccc(F)c1	Pf Dd2 inh 2µM
Cc1cc(N2CCN(C)CC2)nc2ccc(NC(=O)Nc3ccc(Cl)cc3)cc12	Pf Dd2 inh 11µM
CC(C)Cc1ccc(S(=O)(=O)N2CCCC(Cn3cnc4cccnc43)C2)cc1 (centres undefined)	none
CCc1ccccc1S(=O)(=O)N1C[C@H](F)C[C@@H]1C(=O)N1CCOCC1	none
COc1ccc(CN2CCC(CO)(CN3CCCC3)CC2)cc1OC	none
O=C(NCc1cccc(Cl)c1)c1ccc(NC(=O)N2CC3CCCN3c3ccccc32)cc1 (centres undefined)	Pf Dd2 inh 8.9µM
COc1cc(C(=O)Nc2ccc(Cl)c(-c3nc4ncccc4o3)c2)cc(OC)c1OC	none
CCN1C(=O)C2CC3(CCN(C(=O)c4nccc5ccccc45)CC3)CN2C1=O (centres undefined)	none
Cc1cc(N2CCC(c3nccn3Cc3ccccn3)CC2)nc2ccccc12	none
CS(=O)(=O)N1CCCN(C(=O)c2ccsc2)CCNC(=O)CC1c1ccccc1 (centres undefined)	none
O=C1NCCCCCCN(C(=O)CN2CCCC2=O)[C@H]2C[C@H](c3nc(Cc4ccccc4)no3)C[C@@H]12	none
Cn1nc(C2CCNC2)c2c(C(=O)N3CCOCC3)cc(C3CC3)nc21 (centres undefined)	none
CCC(c1cccnc1)N(C)C(=O)c1cc(COc2ccccc2)[nH]n1 (centres undefined)	none
COc1ccc(OC)c(CNC(=O)C2Cn3cccc3C(=O)N2)c1 (centres undefined)	none
COc1cccc(-c2nc(N3CCCCC3)ncc2C(=O)O)c1	none
Cc1nc(-c2cccs2)cc([C@H]2CN3CC[C@H]2C[C@@H]3CO)n1	Pf Dd2 inh 11µM
CCCNS(=O)(=O)c1cc(-c2nn3c(C)nnc3c3ccccc23)ccc1C	none
O=C(NC1CCCN(c2cc(-c3ccc(F)cc3)[nH]n2)C1)c1ccccc1F (centres undefined)	none
COc1ccc(CN2CCCCC23Cc2ccccc2CN(C(=O)CCC(=O)O)C3)cc1 (centres undefined)	none
CC1(c2noc(C3CC3)n2)CCN(C(=O)CCc2cc(Cl)no2)CC1	none
COc1ccc([C@@H](NC(=O)c2ccc3ncsc3c2)C2CC(O)C2)cn1 (some centres undefined)	none
Cc1cc(C)n(-c2nnc(Nc3ccc(C)c(Cl)c3)c3ccccc23)n1	none
Cc1ncsc1CN1CCC2(CC1)CC(CC(=O)NCc1ccncc1)CCO2 (centres undefined)	none
O=[S+]1([O-])NCC2(CCN(Cc3ccccn3)CC2)Oc2ncccc21	none
Cc1nc2cc(CNC(=O)CN3C(=O)CN(C)C3=O)ccc2n1C	none
COc1cccc(C(=O)N2C(C(=O)NC(C)C)COC23CCN(C(=O)c2ccc(F)cc2)CC3)c1 (centres undefined)	none
O=C(COc1ccccc1)N1CCCC(Nc2ccc(F)cc2)C1 (centres undefined)	none
COc1ccc(CN2Cc3[nH]cnc3C[C@H]2C(=O)NC2CCCCC2)c2ccccc12	Pf Dd2 inh 11µM
O=[N+]([O-])c1cccc(-c2noc([C@@H]3C[C@@H](O)CN3Cc3cc4ccccc4o3)n2)c1	none
CC(C)CC(=O)N1CCCN(S(C)(=O)=O)c2ccccc21	none
COc1cc2c(cc1OCc1ccccc1)N(C(=O)c1c[nH]c3ccccc13)CC21CCN(C)CC1	Pf Dd2 inh 2.5µM
COc1ccc(NC(=O)N[C@H]2C[C@@H](c3nc(-c4ccc(F)cc4)no3)N(C)C2)cc1	none
COCCN(Cc1ccco1)C(=O)c1cc2c(=O)[nH]c3ccc(C)cc3c2s1	none
O=C(Cn1nc2c(cc1=O)CCCC2)NCCc1ccco1	none
CCOc1ccc(-c2nnc(Nc3ccc(S(N)(=O)=O)cc3)c3ccccc23)cc1	none
CCOc1cc(C2c3c(oc4ccccc4c3=O)C(=O)N2c2ccccn2)ccc1O (centres undefined)	none
Cc1nccn1CCNC(=O)C1CCCCC(=O)N1Cc1ccccc1 (centres undefined)	none
CCC(C)NC(=O)N1CCN(Cc2c(C)noc2C)CC1 (centres undefined)	none

Assay outcomes: PubChem BioAssay, National Center for Advancing Translational Sciences (NCATS)
